Screening results from PubChem BioAssay.
Only some compounds are listed: those with a hit (about 1.6% of all), similar ones and a draw of the others.
KCNQ2 enhance = potentiators of rat KCNQ2 potassium channel. CHO-K1 KCNQ2, FluxOR thallium flux fluorescence; active compounds read high. B-score at 10 µM. hit rate 0.54% among 310,000. AID 2239;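 active = fluorescence ratio B-score at least 3 SD of library B-scores, with initial fluorescence B-score within 3 of them, cut at about 5.3 in these data; same plate scores as AID 2156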;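 also: B-score of peak minus minimum over baseline fluorescence ratio after K+ and Tl+ stimulus; positive B-score means potentiation of KCNQ2 with more thallium influx and brighter signal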
KCNQ2 inh = inhibitors of rat KCNQ2 potassium channel. CHO-K1 KCNQ2, FluxOR thallium flux, 20 min; active compounds read low. B-score at 10 µM. hit rate 1.1% among 310,000. AID 2156;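 active = fluorescence ratio B-score at most minus 3 library SDs, with starting brightness B-score within 2 library SDs, cut at about -5.5 in these data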
Kir21 conf inh = confirmation of mouse Kir2.1 potassium channel inhibitors; AID 2032; Tl flux remaining, % of negative control (active compounds read low), % at 10 µM; Kir2.1-expressing cells, FluxOR thallium flux fluorescence; active compounds read low; hit rate 41% among 2,300; shares compounds with KCNQ2 enhance;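 active = Primary-screen hit whose thallium flux fell at least 3 control SD below untreated wells in both duplicates, with normal baseline fluorescence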
Target sequence (P35561 whole entry, looked up): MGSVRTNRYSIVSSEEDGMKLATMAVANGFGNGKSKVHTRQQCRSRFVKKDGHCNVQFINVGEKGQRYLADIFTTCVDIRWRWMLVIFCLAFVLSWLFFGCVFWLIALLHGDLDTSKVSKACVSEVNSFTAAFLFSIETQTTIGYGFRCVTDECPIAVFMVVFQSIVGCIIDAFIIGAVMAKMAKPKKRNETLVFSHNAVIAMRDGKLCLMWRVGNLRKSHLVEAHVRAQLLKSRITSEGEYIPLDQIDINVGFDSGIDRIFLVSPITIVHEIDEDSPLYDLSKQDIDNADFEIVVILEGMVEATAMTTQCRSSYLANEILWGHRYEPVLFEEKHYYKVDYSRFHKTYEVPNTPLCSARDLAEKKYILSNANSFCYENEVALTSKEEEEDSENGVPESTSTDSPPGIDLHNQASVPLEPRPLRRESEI
HEK293 Tl flux = alters thallium flux in parental HEK293 cells, Kir2.1 counter-screen; FluxOR signal as % of negative control (100 = no effect), % at 10 µM; shares compounds with KCNQ2 enhance; hit rate 19% among 2,300; FluxOR thallium flux fluorescence; 0% = unstimulated blank wells; AID 2105;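 active = dye signal at least 3 control SD above or below untreated wells in both duplicates, raw fluorescence within 3, either direction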;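 also: percent is based on the flux ratio of peak minus minimum fluorescence over baseline F0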
CHO-K1 Tl ctr = counter-screen for KCNQ2 potentiators: effect in parental CHO-K1 cells; AID 2282; hit rate 43% among 1,200; FluxOR thallium flux fluorescence; zero = vehicle mean+3SD, 100% = vehicle-minus-blank window; activity increase over 3SD of controls, % at 10 µM; shares compounds with KCNQ2 enhance;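 active = signal rise of at least 3 SD above the untreated control mean, in both duplicate wells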;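 also: counter screen of KCNQ2 potentiator hits so any rise reflects channel-independent effects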
KCNQ1 sel pot = selectivity of KCNQ2 potentiators: effect on human KCNQ1. shares compounds with KCNQ2 enhance. CHO KCNQ1 stable, FluxOR thallium flux fluorescence; beyond 3SD, as % of vehicle-control signal. activation over 3SD threshold, % at 10 µM. hit rate 28% among 1,200;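 active = fluorescence ratio rise of at least 3 SD of vehicle wells above their mean, in both replicate wells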
KCNQ2 pot conf = rat KCNQ2 channel potentiator confirmation. CHO-KCNQ2 cells, FluxOR thallium flux fluorescence. hit rate 68% among 1,200. AID 2287. shares compounds with KCNQ2 enhance. potentiation, less the hit threshold, % at 10 µM;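 active = fluorescence ratio rising 3 SD or more over the vehicle control mean in both replicates, plus primary screen hit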;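 also: peak minus minimum thallium fluorescence divided by baseline after K/Tl stimulus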
Kir2-1 sel = mouse Kir2.1 off-target activity of KCNQ2 potentiators; shares compounds with KCNQ2 enhance; hit rate 2% among 1,200; HEK293 Kir2.1, FluxOR thallium flux fluorescence; activity over 3SD threshold, % at 10 µM;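 active = fluorescence ratio rise of at least 3 SD above the vehicle-control mean, seen in both replicates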
KCNQ2 W236L pot = rat KCNQ2 W236L mutant potentiation by KCNQ2 potentiators; shares compounds with KCNQ2 enhance; CHO KCNQ2-W236L, automated patch clamp current; current increase over 3SD of negative controls (%), active compounds read high, % at 25 µM; hit rate 10% among 940; AID 2558;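 active = current increase at least 3 SD of the untreated controls above them in both duplicate recordings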
Of the large screens only hits and unclear results are named; the others gave an inactive call (follow-up assays come after a bar, where shown).

COc1ccc(C[C@H]2CN3C(=NC[C@@H]3C(C)C)N2CCNC(=O)CCC2CCCCC2)cc1	none (no result: KCNQ2 enhance) | Kir21 conf inh 64% | HEK293 Tl flux inactive
OC1(c2ccc(Cl)cc2)CCN(Cc2c[nH]c3ccccc23)CC1	none | Kir21 conf inh 33.5% | HEK293 Tl flux inactive
COC(=O)CSc1nc2cc(OC)ccc2cc1C#N	none
CC(=O)N(CCC(Cc1ccccc1)c1ccco1)Cc1ccco1 (configuration not stated)	KCNQ2 inh -6.04 | Kir21 conf inh 37.5% | HEK293 Tl flux inactive
COCCN(C(=O)Cc1cccs1)C(C(=O)NCc1ccc(OC)cc1)c1ccc(C)cc1 (configuration not stated)	none
CC[C@@H](C)[C@H](NC(=O)OC(C)(C)C)c1nnc(S(=O)(=O)Cc2cc(C)ccc2C)o1	none (no result: KCNQ2 enhance) | Kir21 conf inh inactive | HEK293 Tl flux inactive
O=C(O)COc1ccccc1Cc1ccccc1	none (no result: KCNQ2 enhance)
CCc1ccc(C(C)NC(=O)/C=C/c2ccc(Br)cc2)cc1 (configuration not stated)	KCNQ2 enhance 8.7 | Kir21 conf inh inactive | HEK293 Tl flux inactive | CHO-K1 Tl ctr inactive | KCNQ1 sel pot inactive | KCNQ2 pot conf 24 | Kir2-1 sel inactive | KCNQ2 W236L pot inactive
O=C(Nc1ccc(Oc2cccc3ccccc23)cc1)c1ccco1	KCNQ2 enhance 6.38 | Kir21 conf inh inactive | HEK293 Tl flux inactive | CHO-K1 Tl ctr inactive | KCNQ1 sel pot inactive | KCNQ2 pot conf inactive | Kir2-1 sel inactive | KCNQ2 W236L pot inactive
O=C(COCc1cc(-c2ccc3c(c2)OCO3)on1)N1CCN(c2cccc(C(F)(F)F)c2)CC1	none (no result: KCNQ2 enhance)
Oc1ccc(Nc2nc(NCC3CCCO3)c3ccccc3n2)cc1 (configuration not stated)	none (no result: KCNQ2 enhance) | Kir21 conf inh inactive | HEK293 Tl flux inactive
CCCCCCSC1=C(C#N)C(c2ccc(C)o2)CC(=O)N1 (configuration not stated)	none (no result: KCNQ2 enhance) | Kir21 conf inh 60% | HEK293 Tl flux inactive
CC1C/C(=N/NC(=O)c2cccc(F)c2)c2ccc(O)cc2C1 (configuration not stated)	none
COc1ccc(OCCn2cnc3ccccc32)cc1	none
COc1ccc(-c2csc3nc[nH]c(=O)c23)cc1OC	none
Cc1nc2scc(-c3ccccc3)c2c(=O)n1N=C1C=CC(=O)C=C1	none (no result: KCNQ2 enhance) | Kir21 conf inh 62% | HEK293 Tl flux 51%
O=C1OC(c2ccccc2)=C/C1=C/N1CCCCC1	none (no result: KCNQ2 enhance)
O=C(NN1C(=O)C2CC=C(Cl)CC2C1=O)c1ccncc1 (configuration not stated)	none (no result: KCNQ2 enhance)
N#CCc1nc(-c2cc3ccccc3oc2=O)cs1	none
Cc1ccccc1OCC(=O)NCCCNC(=O)c1cccnc1	none
Cc1cccc2c(C(=O)Nc3ccc(Br)cc3)cc(-c3ccccn3)nc12	none
CN(C)CCNC(=O)/C(=C/c1ccc(-c2ccc(Cl)cc2)o1)NC(=O)c1ccccc1	none (no result: KCNQ2 enhance)
Cn1c(-c2ccc3c(c2)OCO3)cnc1NCc1ccccc1Cl	none
CC(=O)c1c(N2CCN(Cc3ccccc3)CC2)[nH]c(-c2ccccc2)nc1=S	KCNQ2 enhance 6.18 | Kir21 conf inh inactive | HEK293 Tl flux 208.0% | CHO-K1 Tl ctr inactive | KCNQ1 sel pot 54.1 | KCNQ2 pot conf 2.3 | Kir2-1 sel inactive | KCNQ2 W236L pot inactive
CCOC(=O)c1n[nH]n2c1nc(=S)c1ccccc12	KCNQ2 enhance 8.17 | Kir21 conf inh inactive | HEK293 Tl flux 391.0% | CHO-K1 Tl ctr inactive | KCNQ1 sel pot inactive | KCNQ2 pot conf 43.1 | Kir2-1 sel 1.3 | KCNQ2 W236L pot inactive
COc1ccc2nc(NNC(=O)c3cc(=O)c4ccccc4o3)sc2c1	KCNQ2 enhance 13.1 | Kir21 conf inh inactive | HEK293 Tl flux inactive | CHO-K1 Tl ctr inactive | KCNQ1 sel pot inactive | KCNQ2 pot conf inactive | Kir2-1 sel inactive
COC(=O)/C(=C(/F)SCC(C)=O)C(F)(F)F	none (no result: KCNQ2 enhance)
COc1cc(OC)c(OC)cc1CNc1cc(C)ccc1OC	none (no result: KCNQ2 enhance) | Kir21 conf inh 53.5% | HEK293 Tl flux inactive
CC(C)c1nnc(NC(=O)c2nc(S(=O)(=O)Cc3ccccc3)ncc2Cl)s1	KCNQ2 enhance 15 | Kir21 conf inh inactive | HEK293 Tl flux inactive | CHO-K1 Tl ctr 23 | KCNQ1 sel pot inactive | KCNQ2 pot conf 94 | Kir2-1 sel inactive | KCNQ2 W236L pot 29%
Cc1cc(C)cc(N(C(=O)CNS(=O)(=O)c2ccccc2)C(C(=O)NCc2ccccc2)c2ccc(C)o2)c1 (configuration not stated)	none (no result: KCNQ2 enhance)
CCc1ccccc1NC1=NCC(=O)N1Cc1ccc(OC)cc1	none (no result: KCNQ2 enhance)
O=c1oc2cc(O)ccc2c2c1CCCC2	none | Kir21 conf inh inactive | HEK293 Tl flux inactive
O=C(COC(=O)C1CCC(=O)N1)Nc1ccc(Oc2ccccc2)cc1 (configuration not stated)	KCNQ2 enhance 7.61 | Kir21 conf inh inactive | HEK293 Tl flux inactive | CHO-K1 Tl ctr 2.8 | KCNQ1 sel pot inactive | KCNQ2 pot conf inactive | Kir2-1 sel inactive
CNC(=O)CSc1nnc(NC(=O)C2CC(=O)N(c3ccccc3OC)C2)s1 (configuration not stated)	none (no result: KCNQ2 enhance)
COc1ccc(Nc2ccnc3ccccc23)cc1	none | Kir21 conf inh 14.5% | HEK293 Tl flux inactive
COc1ccc(NS(=O)(=O)c2ccc3c(c2)NC(=O)CO3)c(OC)c1	none (no result: KCNQ2 enhance)
Cc1cc(C(=O)N2CCCC(Nc3ccccc3)C2)c2ccc(F)cc2n1 (configuration not stated)	none (no result: KCNQ2 enhance)
CCNC(=O)N(C)c1nncnc1C(=O)NC	none
CC1CCN(c2nc(CN3CCCCC3)nc3scc(-c4ccccc4)c23)CC1	none (no result: KCNQ2 enhance)
Cc1ccc(C)c(NC(=S)NNC(=O)c2sccc2C)c1	none
Cc1ccc(N2C(=O)N(CC(=O)Nc3ccccc3C)C(=O)C2C)cc1 (configuration not stated)	none (no result: KCNQ2 enhance)
CCCN(CC1CC1)c1nc(N)c(C#N)c(CC#N)c1C#N	none (no result: KCNQ2 enhance)
CCCNC(=O)c1onc(CSc2ccc(Cl)cc2)c1C(=O)NCCC(C)C	none (no result: KCNQ2 enhance)
OCCC1CN(CC2CCCCC2)CCN1C1CCCC1 (configuration not stated)	none
